About 1,700 (0.57%) of roughly 300,000 compounds were called active. Roughly 2% stayed inconclusive and do not appear here.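 The calls were made as follows: active = growth inhibition above about 58% in most replicates (limit read from the data, passing the limit was not always enough); inconclusive = exactly half the replicates above a set limit; inactive = most replicates below a set limit.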 Many of the other results were omitted from the sample, so actives are more common in it than they were.

A short description of the test: C. albicans growth inhibition with fluconazole, primary screen, CaCi-2 strain, Alamar Blue fluorescence (AID 1979).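 Also: all wells also contain fluconazole at 8 µg/ml as a sub-toxic cotreatment; 0% = median of DMSO wells and 100% = median of geldanamycin control wells.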 The conditions noted are these: C. albicans CaCi-2 (fluconazole-resistant clinical isolate) + fluconazole, 48 h, hits give high values, concentration not given here.
With `Cc1ccc(-n2nc3ccc(NC(=O)/C=C/c4ccco4)cc3n2)cc1C`, the growth inhibition was 20% (inactive).

Regarding `COc1ccc(OC)c(NC(=O)c2ccc3c(c2)C(=O)N(c2ccc(OC(C)=O)cc2)C3=O)c1`, the growth inhibition was 0.417% (inactive).

On to `COc1ccc(-n2cnnc2SCC(=O)Nc2cccc(S(N)(=O)=O)c2)cc1`, for which the growth inhibition is -1.9% (inactive).

As to `Oc1ccccc1/C=N/n1c(-c2cccs2)n[nH]c1=S`, the growth inhibition was -0.357% (inactive).

`COc1ccccc1/C=N\Nc1cc(C)nc(-n2nc(C)cc2C)n1`: the growth inhibition is 2.71% (inactive).

Turning to `CCOc1ccc(NC(=O)NNC(=O)c2ccc(Cl)cc2Cl)cc1`, the growth inhibition was 0.808% (inactive).

For the compound `Cc1oc2c(F)c(F)c(F)c(F)c2c1S(=O)(=O)Nc1cccc(C(F)(F)F)c1`, the growth inhibition is 84.7% (active).

Take `C=CCOc1ccc(/C=C/C(=O)OC(C)C(=O)Nc2ccc(NC(C)=O)cc2)cc1` (stereo not drawn): the growth inhibition was -2.89% (inactive).

As to `CCOC(=O)C1=C(c2ccccc2)NC(=O)NC1c1cc(OCC)c(O)c([N+](=O)[O-])c1` (stereo not drawn), the growth inhibition was 38% (inactive).

For the compound `COc1cnn(-c2ccc([N+](=O)[O-])cc2)c(=O)c1Cl`, the growth inhibition was -11.1% (inactive).

Consider `CCOC(=O)c1c(-c2ccccc2)oc2ccc(OCC(N)=O)cc12`, for which the growth inhibition was 1.32% (inactive).

For the compound `O=C(NCCN1CCOCC1)c1cc(-c2cccs2)nc2ccccc12`, the growth inhibition was -3.11% (inactive).

With `COC(=O)N/N=C/c1c[n+]([O-])c2ccccc2[n+]1[O-]`, the growth inhibition was 12.4% (inactive).

For `Cc1ccc(Nc2c3c(nc4ccccc24)CCC3)cc1`, the growth inhibition is 70.5% (inactive).

`CSCCC(NS(=O)(=O)c1ccc(C)cc1)C(=O)NCCc1c[nH]c2ccccc12` (stereo not drawn): the growth inhibition was -6.21% (inactive).

With `COc1ccccc1N1CCN(C(=O)c2cc(=O)c3cc(C)cc(C)c3o2)CC1`, the growth inhibition was 4.61% (inactive).

`CCOc1ccc(NC(=O)COc2ccc(C(=O)N3CCC(C(N)=O)CC3)cc2OC)cc1`: the growth inhibition was -4.97% (inactive).

Consider `CC(=O)Nc1ccc(C(=O)Nc2cccc(S(=O)(=O)NC3=NCCC3)c2)cc1`, for which the growth inhibition was 3.58% (inactive).

For the compound `COc1cccc(C(=O)NNC(=O)/C=C/c2ccccc2)c1`, the growth inhibition is -14.4% (inactive).

For `Cc1cccnc1NC(=O)c1cccc(S(=O)(=O)N2CCN(c3ccc(F)cc3)CC2)c1`, the growth inhibition is -15.4% (inactive).

Consider `O=[N+]([O-])c1ccc(O)c(/C=N/Nc2ccccc2[N+](=O)[O-])c1`, for which the growth inhibition was -1.45% (inactive).

Take `Cc1cc(NC(=O)C(C)SCC(=O)Nc2ccccc2N2CCCCC2)no1` (stereo not drawn): the growth inhibition is 1.22% (inactive).

As to `Cc1ccc(NS(=O)(=O)c2ccc(N/N=C/c3ccccc3OCC(=O)O)c([N+](=O)[O-])c2)c(C)c1`, the growth inhibition was -7.09% (inactive).

As for `CCOc1cc(C(=O)Nc2ccc(S(=O)(=O)Nc3cnc4ccccc4n3)cc2)cc(OCC)c1OCC`, the growth inhibition was 19.7% (inactive).

Consider `O=C(Nc1nnc(-c2ccccc2)o1)c1cc(-c2cccs2)nc2ccccc12`, for which the growth inhibition was 89.3% (active).

Turning to `Cc1cc(NC(=O)CCS(=O)(=O)c2ccc(F)cc2)no1`, the growth inhibition was -4.39% (inactive).

For the compound `O=C(NCC(=O)N(CC1CCCO1)C(C(=O)NC1CCCCC1)c1ccccc1)c1ccco1` (stereo not drawn), the growth inhibition is 103% (active).

On to `O=C(Nc1cc(Cl)ccc1N1CCOCC1)c1ccc(N2CCCC2=O)cc1`, for which the growth inhibition was 4% (inactive).

Take `Cc1ccn2c(=O)nc(SCC(=O)NCc3ccc4c(c3)OCO4)nc2c1`: the growth inhibition is 1.59% (inactive).

`Cc1cccc(N(C(=O)Cn2nnc(-c3ccc(C)o3)n2)C(C(=O)NC2CCCC2)c2ccncc2)c1` (stereo not drawn): the growth inhibition is 9.19% (inactive).

Turning to `C=CCn1c(CC(=O)Nc2cccc(OC)c2)nnc1SCC(=O)NC1CCCCC1`, the growth inhibition was 4.51% (inactive).

For the compound `O=c1c2ccccc2ncn1CCCCOc1ccccc1F`, the growth inhibition is 0.805% (inactive).

As for `O=C(NC(Cc1ccccc1)C(=O)N1CCCC(C(F)(F)F)C1)c1ccccc1` (stereo not drawn), the growth inhibition was 1.33% (inactive).

`CC1CCC(NC(=O)CNC(=O)c2ccc3ccccc3c2)CC1` (stereo not drawn): the growth inhibition is 4.42% (inactive).

Turning to `O=C1N[C@@H](Cc2ccccc2)C(=O)N2[C@H]1C[C@]1(Br)c3ccccc3N(S(=O)(=O)c3ccccc3)[C@H]21`, the growth inhibition was 4.33% (inactive).

As for `CC(C)NC(=S)N1CCN(C(c2ccccc2)c2ccccc2)CC1`, the growth inhibition was 11.5% (inactive).

Turning to `Cc1cccc(NC(=O)CSC(N)=O)c1C`, the growth inhibition was 91.9% (active).

`O=c1[nH]c(/C=C/c2cccc(Br)c2)nc2ccccc12`: the growth inhibition was 3.62% (inactive).

Turning to `Cc1ccc(CSCC(=O)N(C)CC(=O)Nc2cccc(F)c2)cc1`, the growth inhibition is -6.82% (inactive).

For `O=C(CC(NCCN1CCOCC1)C(=O)O)Nc1cccc(Cl)c1` (stereo not drawn), the growth inhibition is 90.7% (active).

For the compound `CC(=O)Nc1ccc(NC(=O)CSc2nnnn2C2CCCCC2)cc1`, the growth inhibition was -2.4% (inactive).

Consider `COc1ccc(-n2nnnc2-c2nc3ccccc3s2)cc1`, for which the growth inhibition is -12.1% (inactive).

As for `CCOc1ccc(NC(=O)c2ccc(NC(=O)CN3C(=O)C(=O)N(CC(C)C)C3=O)cc2)cc1`, the growth inhibition is -2.68% (inactive).

Regarding `Nc1nonc1-n1nnc(C(=O)N/N=C/c2ccccc2O)c1CN1CCCC1`, the growth inhibition was -25.8% (inactive).

For the compound `O=C(CCCCO)c1ccc(O)c(Cl)c1`, the growth inhibition was -0.4% (inactive).

On to `O=C(Nc1ccccc1Cl)/C(Cl)=C(\Cl)S(=O)c1ccccc1` (stereo not drawn), for which the growth inhibition was 81.7% (active).

With `C#CCOCCOCCOCCNc1nc(N2CCN(C(=O)C([C@@H](C)CC)n3cc(C(N)COC(=O)C(F)(F)F)nn3)CC2)nc(N2CCN(C(=O)[C@H](CCCCN)n3cc(C(N)CC(C)C)nn3)CC2)n1` (stereo partly drawn), the growth inhibition is 4.02% (inactive).

Consider `CC1CCCCN1S(=O)(=O)c1ccc(C(=O)Nc2nnc(-c3cccs3)o2)cc1` (stereo not drawn), for which the growth inhibition is 95.4% (active).

In the case of `Oc1ccc(N=Nc2nccs2)c(O)c1`, the growth inhibition was 85.9% (active).

As for `COc1cc(/C=N/NC(=O)c2cc(-c3ccccc3C)nc3ccccc23)cc(OC)c1O`, the growth inhibition was 32.7% (inactive).

Turning to `CCN(CC(=O)Nc1cc(Cl)ccc1C)C(=O)Cn1c(=O)cnc2ccccc21`, the growth inhibition was -1.02% (inactive).

Take `N[C@@H](Cc1ccccc1)C(=O)N1CCC(C(=O)NCC(=O)Nc2ccc(F)cc2)CC1`: the growth inhibition was -10.4% (inactive).

Regarding `CCN1CCN(C(c2cccnc2)c2cc(Cl)c3cccnc3c2O)CC1` (stereo not drawn), the growth inhibition is 101% (active).

In the case of `CN(C(=O)CC(NC(=O)c1ccccc1)(c1ccccc1)c1ccccc1)c1ccccc1`, the growth inhibition is 91.8% (active).

As to `CN(CC(=O)Nc1cccc(F)c1)C(=O)C1CC(=O)N(CCc2ccccc2)C1` (stereo not drawn), the growth inhibition was -9.09% (inactive).

Consider `Cc1ccc(SCc2c(C(=O)N/N=C/c3cccnc3)nnn2-c2nonc2N)cc1`, for which the growth inhibition is 19.8% (inactive).

For `O=C(NCc1ccccc1)C1=C[C@@H](c2ccccc2)C[C@@H](OCCCCO)O1`, the growth inhibition is -5.03% (inactive).

Consider `NNC(=O)C1CCCn2c1nc1sc3c(c1c2=O)CCCC3` (stereo not drawn), for which the growth inhibition is 2.28% (inactive).

On to `CS(=O)(=O)c1ccc(Cl)c(NC(=O)COC(=O)c2cccc(S(=O)(=O)N3CCCC3)c2)c1`, for which the growth inhibition is -1.03% (inactive).

As to `COc1ccccc1C(=O)COC(=O)CSCC(=O)Nc1cc(C)on1`, the growth inhibition was 0.143% (inactive).

Regarding `COc1cc(/C=C/C(=O)O)cc(S(=O)(=O)Nc2ccccc2C(=O)NCCc2ccccc2)c1OC`, the growth inhibition is -0.0595% (inactive).

Turning to `COc1ccc(NC(=O)CSc2nc(C)cs2)cc1`, the growth inhibition is 106% (active).

`CCc1nnc(NC(=O)CSc2nc(SC)ns2)s1`: the growth inhibition is 81.2% (active).

Consider `O=C(Nc1ccc(Br)cn1)c1ccc([N+](=O)[O-])o1`, for which the growth inhibition was 18.1% (inactive).

Turning to `Cc1ccc(Nc2nc(CSc3nnc(-c4ccncc4)n3-c3ccccc3C)cs2)cc1`, the growth inhibition is 113% (active).

With `CCCCN(C(=O)CSCC(=O)Nc1ccc(OC)cc1)c1c(N)n(CCC)c(=O)[nH]c1=O`, the growth inhibition is -2.57% (inactive).

`Cc1ccc(NN=C2C(=O)OC(C)(C)OC2=O)c(C)c1`: the growth inhibition was -5.58% (inactive).

On to `COc1ccc(-c2nnc(SCC(=O)Nc3cccnc3Cl)n2C)cc1`, for which the growth inhibition was 6.53% (inactive).

Turning to `N#Cc1cccc(OC(=O)c2ccc3c(=O)n4c(nc3c2)CCC4)c1`, the growth inhibition is 6.7% (inactive).

On to `Nc1ccc(SCCN2C(=O)c3ccccc3C2=O)cc1`, for which the growth inhibition is 103% (active).

Consider `Cc1ccc(N(C(=O)CNC(=O)c2ccco2)C(C(=O)NC2CCCC2)c2ccncc2)cc1` (stereo not drawn), for which the growth inhibition is -17% (inactive).

`O=C(O)CN1CCN(C(c2ccccc2)c2ccccc2)CC1`: the growth inhibition is -6.25% (inactive).

On to `COc1ccc(N(C(=O)c2ccc(C)cc2)S(=O)(=O)c2cccs2)cc1`, for which the growth inhibition was 4.35% (inactive).

As to `COc1cccc(C(=O)NNC(=O)c2cccc(F)c2)c1`, the growth inhibition was -10.7% (inactive).

As to `O=S(=O)(c1ccccc1)N1CCc2ccccc21`, the growth inhibition was -2.11% (inactive).

Consider `Cc1nc2ccccc2nc1N/N=C/c1ccc(O)cc1O`, for which the growth inhibition was 10.5% (inactive).

In the case of `Cc1ccn2c(=O)c(NC(=O)c3cccc4ccccc34)c(C)nc2c1`, the growth inhibition was 1.1% (inactive).

Regarding `COc1ccc(NC(=O)c2cc(-c3ccc(C)cc3)on2)cc1`, the growth inhibition was 2.77% (inactive).

These data come from PubChem BioAssay AID1979 (Broad Institute, 2009).
